This is a sample that favours compounds with a hit; in the whole collection about 11% have one here.
HCV inh = HCV inhibition. Potency, µM (highest dose often 41.8 µM), for the others: top-dose activity change, negative = inhibition, usual class: inhibitors. 3.4% of 340,000 active. Huh7.5.1 HCVcc-Cre infection, luciferase reporter, 44 h. AID 651820
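Antiviral activity was scored by luciferase reporter output from cells infected with HCVcc-Cre (~0.5 moi) in presence of compound, 44 h infection period, cells seeded 1,000/well 4 h prior.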
Pf growth 96h = P. falciparum growth inhibition at 96 hour, primary screen for plastid delayed-death inhibitors; P. falciparum luciferase reporter growth, 96 h; Potency, µM (doses to about 28.7 µM), inactives show at the top dose activity change, negative = inhibition, actives largely listed as inhibitors; 6.9% of 320,000 active
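Luminescence readout: decreased luciferase signal marks inhibited growth of reporter-expressing P. falciparum in infected red cells (2% hematocrit, 0.05% parasitemia final), exposed to compound two generations (96 h, 37 C, 5% CO2).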
Pf growth 48h = P. falciparum growth inhibition at 48 hours (one generation). P. falciparum luciferase growth in erythrocytes, 48 h. Potency, µM (highest dose often 28.7 µM), without a hit: top-dose activity change, negative = inhibition, usual class: inhibitors. 5.9% of 310,000 active. AID 504832
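Compounds are pin-transferred into medium, infected erythrocytes (2% hematocrit, 0.1% parasitemia final) are added, and plates sit one parasite generation at 37 C in 5% CO2. Detection reagent is then added and luminescence measured.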
AMA1-RON2 inh = inhibitors of Plasmodium falciparum AMA1-RON2 interaction; AlphaScreen AMA1-biotinylated RON2 peptide binding; Potency, µM (top dose mostly 58.2 µM), for inactives: top-dose activity change, negative = inhibition, most hits filed as inhibitors; 0.2% of 360,000 active;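 note: 0% = vehicle wells and -100% = peptide control; nearly all actives have a fitted effect of over 45% in size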
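AMA1 (3D7) with his tag at 25 nM final met compounds first, then biotinylated RON2 peptide at 25 nM; detection used donor plus acceptor beads, 10 µg/mL apiece, read by AlphaScreen after 30 min at room temperature.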
* hit, by the source's call; ? = inconclusive; · = no result shown; ! = not active in a repeat; [ ] = remark or other dose. Calls come from the whole dose curve; as a rule, active = well fitted curve in the direction sought with a large enough effect; inconclusive = small, poorly fitted or top-dose-only effect, or another doubt; inactive = no such curve, though single readings can be large; an effect the other way counts as inactive or inconclusive. Unless noted, % is set by controls: 0 for no effect and ±100 for the full control effect; potency is the fitted concentration of half-maximal effect.

SMILES | HCV inh | Pf growth 96h | Pf growth 48h | AMA1-RON2 inh
CSc1ccc2nnc(-c3cccc(F)c3)n2n1 | ? | ? | -3% | -1%
O=C(CSCc1ccccc1Cl)N/N=C/c1ccco1 | -5% | 13µM* | 16% | 6%
Cc1ccc(C)c(Cn2nc(-c3ccccc3)ccc2=O)c1 | 32µM* | 5% | -17% | 5%
CN1CCN(c2ccccc2NC(=O)c2ccc(-c3ccc(Cl)cc3Cl)o2)CC1 | 10µM* | 4.1µM* | · | -4%
O=C(Cc1ccc(S(=O)(=O)N2CCOCC2)s1)Nc1cc(C(F)(F)F)ccc1N1CCCC1 | ? | ? | 12µM* | ?
CCSc1nnc(NC(=O)CSc2sc3c(O)cc(=O)[nH]c3c2C#N)s1 | 12% | 1% | 2% | 7%
CCc1cc2cc(C(=O)Nc3ccc(C)cc3)sc2s1 | -14% | 2.3µM* | ? | -6%
C[C@H](CO)N1C[C@H](C)[C@@H](CN(C)C(=O)C2CCCCC2)OCc2cn(nn2)CCCC1=O | · | · | · | 13%
O=C(Nc1ccccc1Br)C1CCCN1S(=O)(=O)c1cccc2nsnc12 (centres undefined) | -13% | ? | -2% | -8%
COc1ccc(Br)cc1CN1CCN(CCO)CC1 | · | -20% | 12% | 1%
C[C@H]1O[C@@H](O[C@H]2[C@@H](O)C[C@H](O[C@H]3[C@@H](O)C[C@H](O[C@H]4CC[C@@]5(C)[C@H](CC[C@@H]6[C@@H]5C[C@@H](O)[C@]5(C)[C@@H](C7=CC(=O)OC7)CC[C@]65O)C4)O[C@@H]3C)O[C@@H]2C)C[C@H](O)[C@@H]1O | ? | 7.6µM*! | ? | -2%
C=CCOC(=O)C1=C(C)NC(SCC(=O)Nc2nccs2)=C(C#N)C1c1ccc(Cl)cc1 (centres undefined) | ? | 2.1µM* | 2.1µM* | 14%
CC(C)NS(=O)(=O)c1ccc(CCC(=O)Nc2ccc3c(c2)OCCO3)cc1 | 17% | ? | 4.7µM* | ?
COc1ccc(CN2CSC(=S)N(Cc3ccccc3)C2)cc1 | ? | 10% | -26% | 93%
COc1ccc(NC(=O)c2ccc(Cl)nc2)cc1S(=O)(=O)N1CCOCC1 | ? | 12µM* | ? | -3%
Cc1ccccc1Cn1c(CN2CCc3ccccc3C2)nc2c1c(=O)n(C)c(=O)n2C | ? | ? | 13µM* | -9%
O=C(O)CCC1(C(=O)O)CCC(=O)c2ccccc21 (centres undefined) | 27% | · | · | 2%
NC1=NC[C@@H](Cc2ccc(O)cc2)N1CCc1cccc2ccccc12 | 21% | 1.9µM* | 5.9µM* | 8%
COc1ccc(C(=O)NC(C(=O)OCC(=O)Nc2sccc2C(N)=O)C(C)C)cc1 (centres undefined) | -7% | -15% | 12µM* | 6%
COC(=O)c1ccc(NC(=O)C2CCN(C(=O)c3cc(OC)c(OC)c(OC)c3)CC2)cc1 | 9% | ? | · | 0%
COc1ccc(S(=O)(=O)N2CCC(C(=O)Nc3ccc(S(=O)(=O)N4CCCC4)cc3)CC2)cc1OC | -22%[8.37 µM] | 4.7µM* | ? | 3%
C[C@H](CO)N1C[C@H](C)[C@H](CN(C)S(=O)(=O)c2ccc3ccccc3c2)OCc2cnnn2CCCC1=O | · | · | · | 2%
CNC(=O)CN(c1cc(C)ccc1OC)S(=O)(=O)c1ccc(C)cc1 | 12% | · | 0% | -4%
O=C(c1ccccc1)c1ccc(C(=O)N2CCN(c3ccccc3O)CC2)cc1 | · | · | · | -1%
O=C1OC(c2ccccc2)=N/C1=C\C=C\c1ccccc1[N+](=O)[O-] | -7% | 0.47µM* | 19% | 6%
SMILES | HCV inh | Pf growth 96h | Pf growth 48h | AMA1-RON2 inh
Cc1ccc(SC[C@H](Cc2ccccc2)N2CCN(CC(C)C)CCC2=O)cc1 | -22% | ? | ? | -4%
NS(=O)(=O)c1ccc(NC(=O)/C=C/c2cccc(Cl)c2)cc1 | 11µM* | 22% | -7% | -2%
c1ccc(-c2nnc(CN3CCN(C(c4ccccc4)c4ccccc4)CC3)o2)cc1 | -10% | 9.3µM* | -41% | 62%
COc1ccc2c(c1)[C@H]1[C@H](CO2)[C@H](c2ccccc2)[C@]2(C)C(=O)Nc3cc(OC)c(OC)cc3C(=O)N12 | 10µM* | ? | 9.3µM* | -8%
CCC(C(=O)NCc1cccnc1)c1ccccc1 (centres undefined) | 6% | ? | 2% | -11%
Cc1ccc(NC(=O)/C(=C/c2cccc([N+](=O)[O-])c2)NC(=O)C2CCCCC2)c(C)c1 | -7% | ? | ? | 2%
Cc1ccccc1NC1=C/C(=N\S(=O)(=O)c2cccs2)c2ccccc2C1=O | 3.5µM* | · | 0.093µM* | 8.9µM*
CN(C(=O)c1ccc(NC(=O)Cc2ccc(NC(=O)C3CCN(C(=O)C4CCC4)CC3)cc2)cc1)C1CC1 | -6% | 9.3µM* | ? | -30%
COc1ccc([N+](=O)[O-])cc1NC(=O)Cc1ccc(Cl)cc1 | 8.9µM* | 10µM* | -12% | 1%
CCN(C(=O)CSc1nnc(Nc2cccc(C)c2C)s1)C1CCS(=O)(=O)C1 (centres undefined) | 22% | -102% | 8.3µM* | -8%[11.6 µM]
CN(CC(=O)NCCN1CCN(Cc2ccccc2)CC1)S(=O)(=O)c1cccc2nsnc12 | -22% | 1% | ? | 2%
COCCNc1nc(SCC(=O)N2CCN(c3ccccc3OC)CC2)nc2ccccc12 | 10µM* | 26% | ? | 0%
C/C=C/COC(=O)c1[nH]c2c(c1C)C(=O)CC(c1ccc(N(C)C)cc1)C2 (centres undefined) | 5.6µM* | 17% | ? | -16%
COc1cccc(CN2CCN(Cc3c(C)nn(C(C)C)c3C)CC2CCO)c1 (centres undefined) | 3% | 10µM* | -1% | 29%
Cc1ccc(-c2c(NC(=O)C(C)C)n(C)c3ccccc3c2=O)cc1 | 3.2µM* | 29% | 28% | 11%
O=c1c(-c2ccccc2Cl)coc2c(CN3CCCCC3)c(O)ccc12 | 14% | ? | ? | 16%
CCOC(=O)c1cc(NC(=O)Cc2ccc(S(=O)(=O)N3CCOCC3)s2)cc(C(=O)OCC)c1 | ? | 5.2µM* | 10µM* | 6%
CC(O)(CC(=O)CC(=O)c1ccccc1)c1ccccc1 (centres undefined) | ? | · | · | 32%
Cc1ccc(C)c(OC(=O)c2cncc(Br)c2)c1 | 21% | 1% | 4% | 12%
COc1c(OC(C)=O)ccc(/C=C/c2ccc3cccc(OCc4ccccc4)c3n2)c1[N+](=O)[O-] | 7.1µM* | ? | 1.9µM* | -10%
CCOC(=O)c1c(/N=C/c2ccc(OC)cc2O)sc2c1CCN(C)C2 | -14% | 5.2µM* | 10µM* | -6%
CC(C)(C)c1ccc(C(=O)NNc2cc(N3CCCCC3)nc(N3CCCCC3)n2)cc1 | ? | ? | 2.6µM* | 16%
CCOC(=O)Cn1c(S(=O)(=O)Cc2ccccc2Cl)nc(-c2ccccc2)c1-c1ccccc1 | 8% | 2.6µM* | 9.3µM* | -8%
CC1=C(N2CCCCC2)CCC1=O | 5% | · | · | -4%
COc1cccc([C@@H]2CC=C(C(=O)O)[C@H](c3ccc(Cl)cc3)N2S(=O)(=O)c2ccc(C)cc2)c1 | 20% | 9.3µM* | ? | 0%
CCCC(=O)NC(c1ccccc1OC)c1ccc2cccnc2c1O (centres undefined) | 3.5µM* | ? | 1.7µM* | -21%
COc1ccc(-c2cccc(C(=O)Nc3ccccc3C)c2)cc1 | 1% | 9.3µM* | 4% | -16%

Screening results (PubChem)
